Records with an inconclusive call do not appear. Where a call stands in place of a potency, no number is given. Calls of active or inactive are those of the source. Calls follow the shape of the dose curve; as a rule, active = well fitted inhibition curve with a large enough effect in the repeat runs; inconclusive = weak or mixed curves; inactive = no such curve, though single readings can be large or run the other way.
These compounds were tested against Cytochrome P450 3A4 (Homo sapiens) (UniProt P08684) (assay: Cytochrome P450 Family 3 Subfamily A Member 4 (CYP3A4) small molecule antagonists: luciferase reporter qHTS assay (AID 1671201; also: nearly all actives have a fitted effect of over 50% in size)). Conditions: P450-Glo CYP3A4 enzyme, luciferin luminescence, 1 h; series mostly up to 115 µM.
Cytochrome P450 3A4 (Homo sapiens), sequence (P08684 whole entry, looked up): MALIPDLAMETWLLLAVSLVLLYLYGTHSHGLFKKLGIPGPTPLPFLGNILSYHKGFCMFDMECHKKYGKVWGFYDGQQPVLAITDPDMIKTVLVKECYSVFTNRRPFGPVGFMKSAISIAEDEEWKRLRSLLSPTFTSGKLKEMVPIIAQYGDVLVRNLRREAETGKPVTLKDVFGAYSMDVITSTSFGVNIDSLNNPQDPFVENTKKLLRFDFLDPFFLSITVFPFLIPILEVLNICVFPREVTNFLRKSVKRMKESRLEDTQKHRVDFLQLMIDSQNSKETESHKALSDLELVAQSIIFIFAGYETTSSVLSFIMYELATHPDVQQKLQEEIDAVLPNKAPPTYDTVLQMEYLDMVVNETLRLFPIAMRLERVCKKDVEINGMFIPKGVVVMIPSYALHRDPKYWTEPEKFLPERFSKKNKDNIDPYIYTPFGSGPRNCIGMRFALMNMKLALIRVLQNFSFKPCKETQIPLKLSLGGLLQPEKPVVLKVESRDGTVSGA
Method in brief: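 Setup: enzyme-substrate mix, compound pin transfer, 10 min RT. Reaction: NADPH regeneration solution, 1 h RT. Readout: detection reagent stops turnover, luminescence measured after 20 min, expressed in relative luminescence units.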
Potency is read from the fitted curve at half-maximal effect.

Structure (SMILES) | Potency
CCCCNCCCC | inactive
Cc1nnc(SCC2=C(C(=O)O)N3C(=O)[C@@H](NC(=O)Cn4cnnn4)[C@H]3SC2)s1 | inactive
FC(F)(F)c1ccccc1 | inactive
Nc1cccc(S(=O)(=O)O)c1 | inactive
O=C1C=CC(=O)O1 | inactive
C[C@]12CCC(=O)C=C1CC[C@@H]1[C@@H]2CC[C@@]2(C)[C@H]1CC[C@]2(O)C(=O)CO | inactive
CCCCCCCCCC#N | inactive
CCOc1ccccc1N | 15.8 µM (active)
C=CCc1cc(OC)c(O)c(C(=O)NCCO)c1 | inactive
CC(C)CCCCCCc1ccc(OCCOCCO)cc1 | inactive
CCCS(=O)c1ccc2nc(NC(=O)OC)[nH]c2c1 (configuration not stated) | inactive
O=C1CCCCC1C1CCCCC1 (configuration not stated) | inactive
COc1ccc(Nc2ccc(OC)cc2)cc1 | 18.2 µM (active)
CC/C=C\CCOC(=O)CCCCC | inactive
Cc1c(N)cccc1N | 6.47 µM (active)
CCCOCCC | inactive
CC1=C(CC(=O)O)c2cc(F)ccc2/C1=C\c1ccc(S(C)(=O)=O)cc1 | inactive
CCOC(=O)C(Br)c1ccccc1 (configuration not stated) | inactive
O=Cc1ccc(O)c(O)c1O | inactive
CCCCN1C[C@H](O)[C@@H](O)[C@H](O)[C@H]1CO | inactive
CC(C)C(=O)OC/C=C/c1ccccc1 | inactive
CC(C)(C)c1cccc(O)c1 | inactive
